Results filed as inconclusive are left out. Active and inactive are the calls of the source. Unless noted, calls follow the shape of the dose curve; as a rule, active = well fitted curve in the direction sought with a large enough effect in the repeat runs; inconclusive = weak or mixed curves; inactive = no such curve, though single readings can be large; an effect the other way counts as inactive or inconclusive.
Columns and labels:
[1] = qHTS assay to identify small molecule agonists of the peroxisome proliferator-activated receptor delta (PPARd) signaling pathway - cell viability counter screen (AID 743211); also: nearly all actives have a fitted effect of over 55% in size; also: potency is read from the fitted curve at half-maximal effect
Summary of the method: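 Following 5 h plating at 37 C and 5% CO2, PPARd UAS-bla HEK293H cells took up test compounds for 17 h. Viability was quantified by luminescence 30 min after CellTiter-Glo addition at room temperature.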

[2] = qHTS assay to identify small molecule antagonists of the peroxisome proliferator-activated receptor delta (PPARd) signaling pathway - cell viability counter screen (AID 743213); also: nearly all actives have a fitted effect of over 50% in size; also: potency is read from the fitted curve at half-maximal effect
Summary of the method: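 In this counter screen, HEK293H cells carrying a UAS-beta-lactamase reporter are co-treated with test compounds and 300 nM L165041 (final) for 17 h at 37 C; cell viability is quantified by CellTiter-Glo luminescence.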

[3] = qHTS assay to identify small molecule agonists of the farnesoid-X-receptor (FXR) signaling pathway - cell viability counter screen (AID 743218); also: nearly all actives have a fitted effect of over 45% in size; also: potency is read from the fitted curve at half-maximal effect
Summary of the method: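 After 16 h at 37 C with test compounds, FXR-bla HEK 293T cells were given LiveBLAzer B/G substrate for 2 h at RT and then CellTiter-Glo; luminescence was taken after 30 min.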

[4] = qHTS assay to identify small molecule agonists of the vitamin D receptor (VDR) signaling pathway - cell viability counter screen (AID 743224); also: nearly all actives have a fitted effect of over 50% in size; also: potency is read from the fitted curve at half-maximal effect
Summary of the method: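 Here cell health was gauged by luminescent ATP detection (CellTiter-Glo, 30 min RT) in VDR-bla cells that had been incubated with test compounds for 16 h at 37C and 5% CO2.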

[5] = qHTS assay to identify small molecule agonists of the NFkB signaling pathway - cell viability counter screen (AID 1159515; calls by dose curve; also: nearly all actives have a fitted effect of over 55% in size; also: potency is read from the fitted curve at half-maximal effect)
Summary of the method: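 5 hr compound treatment of NFkB-bla ME-180 cells (2,000/well, seeded overnight beforehand), followed by reporter substrate for 1.5 hr. CellTiter-Glo added afterward; luminescence after 30 min RT.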

[6] = qHTS assay to identify small molecule agonists of the endoplasmic reticulum stress response signaling pathway - cell viability counter screen (AID 1159517; calls by dose curve; also: nearly all actives have a fitted effect of over 50% in size; also: potency is read from the fitted curve at half-maximal effect)
Summary of the method: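 ESRE-bla HeLa cells, 1,500 per well, seeded overnight then treated with compounds for 5 hr at 37 C. After the beta-lactamase read, viability in the same wells is measured by CellTiter-Glo luminescence after 30 min at room temperature.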

[7] = qHTS assay to identify small molecule antagonists of the retinoid-related orphan receptor gamma (ROR-gamma) signaling pathway - cell viability counter screen (AID 1159520); also: nearly all actives have a fitted effect of over 50% in size; also: potency is read from the fitted curve at half-maximal effect
Summary of the method: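 Tet-on ROR gamma CHO cells were given compounds for 2 hr, then doxycycline hyclate at 1 uM final, and incubated 16 hr at 37 C. Viability was measured as ATP content by CellTiter-Glo luminescence.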

[8] = molecular target: Nuclear receptor ROR-gamma (Homo sapiens) (UniProt P51449); test: qHTS assay to identify small molecule antagonists of the retinoid-related orphan receptor gamma (ROR-gamma) signaling pathway (AID 1159521; also: nearly all actives have a fitted effect of over 50% in size; also: potency is read from the fitted curve at half-maximal effect)
Summary of the method: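 Screening format: cell-based luciferase reporter in CHO cells with doxycycline-inducible RORγ. Compound pre-exposure lasts 2 h, doxycycline is 1 uM final, induction runs 16 h at 37 C, and ONE-Glo luminescence is read.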

[9] = qHTS assay to identify small molecule agonists of the AP-1 signaling pathway - cell viability counter screen (AID 1159525; calls by dose curve; also: nearly all actives have a fitted effect of over 55% in size; also: potency is read from the fitted curve at half-maximal effect)
Summary of the method: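 AP-1-bla ME-180 cells in Opti-MEM with 0.5% dialyzed FBS, compound exposure 5 h at 37 C in 15-point titration. Viability read in the same wells as ATP content by CellTiter-Glo luminescence, normalised to tetra-n-octylammonium bromide and DMSO controls.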

[10] = qHTS assay to identify small molecule antagonists of the vitamin D receptor (VDR) signaling pathway - cell viability counter screen (AID 743225); also: nearly all actives have a fitted effect of over 50% in size; also: potency is read from the fitted curve at half-maximal effect
Summary of the method: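 In this counter screen, VDR-bla HEK 293T cells receive test compound plus 3 nM final calcitriol for 16 h at 37C. Room-temperature steps of 2 h with the beta-lactamase substrate, then 30 min with CellTiter-Glo, precede the luminescence read.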

[11] = molecular target: Peroxisome proliferator-activated receptor delta (Homo sapiens) (UniProt Q03181); test: qHTS assay to identify small molecule agonists of the peroxisome proliferator-activated receptor delta (PPARd) signaling pathway (AID 743212; calls by dose curve)
Peroxisome proliferator-activated receptor delta (Homo sapiens), sequence (Q03181 whole entry, looked up): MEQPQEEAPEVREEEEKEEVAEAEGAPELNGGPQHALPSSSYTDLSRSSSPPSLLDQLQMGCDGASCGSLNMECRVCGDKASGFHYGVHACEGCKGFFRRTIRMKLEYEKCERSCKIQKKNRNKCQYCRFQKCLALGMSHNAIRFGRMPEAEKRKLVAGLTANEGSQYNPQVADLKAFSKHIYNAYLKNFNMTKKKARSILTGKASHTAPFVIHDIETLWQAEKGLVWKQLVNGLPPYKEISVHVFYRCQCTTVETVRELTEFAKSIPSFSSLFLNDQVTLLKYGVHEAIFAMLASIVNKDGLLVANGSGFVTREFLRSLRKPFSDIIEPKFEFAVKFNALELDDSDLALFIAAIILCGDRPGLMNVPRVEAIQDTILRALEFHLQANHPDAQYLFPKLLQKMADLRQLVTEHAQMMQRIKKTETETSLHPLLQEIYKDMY
Summary of the method: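 GeneBLAzer UAS-bla HEK293H cells carrying a PPARδ construct were exposed to compounds at 37 °C. Beta-lactamase activity was read by FRET fluorescence after 2 h at room temperature with LiveBLAzer B/G substrate.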

[12] = molecular target: Peroxisome proliferator-activated receptor delta (Homo sapiens) (UniProt Q03181); test: qHTS assay to identify small molecule antagonists of the peroxisome proliferator-activated receptor delta (PPARd) signaling pathway (AID 743215; active = well fitted inhibition curve with a large enough effect in the signal ratio in the repeat runs, not every such curve was filed as active; the % refers to the signal ratio;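 also: cells stimulated with agonist L165041 at 300 nM final during compound exposure; series mostly up to about 62 µM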)
Summary of the method: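 With L165041 present at 300 nM final, compounds were incubated 17 h at 37 C on PPARd UAS-bla HEK293H cells. A FRET-based beta-lactamase substrate was then applied for 2 h at room temperature and fluorescence intensity recorded.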

[13] = molecular target: Bile acid receptor (Homo sapiens) (UniProt Q96RI1); test: qHTS assay to identify small molecule agonists of the farnesoid-X-receptor (FXR) signaling pathway (AID 743220; active = well fitted activation curve with a large enough effect in the signal ratio in the repeat runs, not every such curve was filed as active; the % refers to the signal ratio)
Bile acid receptor (Homo sapiens), sequence (Q96RI1 whole entry, looked up): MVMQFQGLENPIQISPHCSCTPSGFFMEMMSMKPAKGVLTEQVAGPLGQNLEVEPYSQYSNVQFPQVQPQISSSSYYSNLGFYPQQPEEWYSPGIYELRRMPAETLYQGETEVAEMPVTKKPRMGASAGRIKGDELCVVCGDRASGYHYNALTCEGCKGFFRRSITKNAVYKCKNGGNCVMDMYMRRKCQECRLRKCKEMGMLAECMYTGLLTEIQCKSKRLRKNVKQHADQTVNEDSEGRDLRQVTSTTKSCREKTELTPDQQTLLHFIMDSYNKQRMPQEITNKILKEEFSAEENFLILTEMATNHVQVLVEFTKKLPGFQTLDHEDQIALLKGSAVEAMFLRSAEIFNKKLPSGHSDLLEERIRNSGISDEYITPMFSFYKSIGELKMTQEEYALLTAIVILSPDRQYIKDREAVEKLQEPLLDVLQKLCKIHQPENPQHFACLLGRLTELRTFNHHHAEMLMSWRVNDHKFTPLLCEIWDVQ
Summary of the method: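 Beta-lactamase reporter under UAS control in GeneBLAzer FXR HEK 293T cells (5000/well) measured with LiveBLAzer FRET substrate after 2 h at room temperature. Compound exposure lasted 16 h at 37C.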

[14] = qHTS assay to identify small molecule antagonists of the farnesoid-X-receptor (FXR) signaling pathway - cell viability counter screen (AID 743221; active = well fitted cell-killing curve with a large enough effect in the repeat runs, not every such curve was filed as active; also: nearly all actives have a fitted effect of over 50% in size; also: potency is read from the fitted curve at half-maximal effect)
Summary of the method: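 Compound effects on cell number were measured as CellTiter-Glo luminescence in HEK 293T cells expressing FXR-UAS-bla, after 16 h at 37 C with 50 uM CDCA (final).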

[15] = molecular target: Vitamin D3 receptor (Homo sapiens) (UniProt P11473); test: qHTS assay to identify small molecule antagonists of the vitamin D receptor (VDR) signaling pathway (AID 743223; active = well fitted inhibition curve with a large enough effect in the signal ratio in the repeat runs, not every such curve was filed as active; the % refers to the signal ratio)
Vitamin D3 receptor (Homo sapiens), sequence (P11473 whole entry, looked up): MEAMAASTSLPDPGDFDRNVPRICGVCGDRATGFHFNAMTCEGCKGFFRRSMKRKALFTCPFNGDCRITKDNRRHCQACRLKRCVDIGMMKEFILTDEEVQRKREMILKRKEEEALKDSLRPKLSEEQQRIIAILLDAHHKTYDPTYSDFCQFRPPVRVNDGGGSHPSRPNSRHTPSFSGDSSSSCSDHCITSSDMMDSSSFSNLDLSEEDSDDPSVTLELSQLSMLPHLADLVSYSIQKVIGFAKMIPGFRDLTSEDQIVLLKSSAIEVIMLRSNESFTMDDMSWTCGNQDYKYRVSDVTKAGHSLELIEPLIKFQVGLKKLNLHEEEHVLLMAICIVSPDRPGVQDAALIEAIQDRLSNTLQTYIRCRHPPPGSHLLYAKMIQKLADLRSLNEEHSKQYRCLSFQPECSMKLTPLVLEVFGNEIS
Summary of the method: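 Beta-lactamase activity in VDR-bla cells is measured by FRET substrate fluorescence (2 h, room temperature) after cells spend 16 h at 37C with test compound and 3 nM final 1alpha,25-dihydroxyvitamin D3.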

[16] = molecular target: Retinoic acid receptor RXR-alpha (Homo sapiens) (UniProt P19793); test: qHTS assay to identify small molecule agonists of the RXR signaling pathway (AID 1159527; calls by dose curve; also: nearly all actives have a fitted effect of over 35% in size; also: potency is read from the fitted curve at half-maximal effect)
Retinoic acid receptor RXR-alpha (Homo sapiens), sequence (P19793 whole entry, looked up): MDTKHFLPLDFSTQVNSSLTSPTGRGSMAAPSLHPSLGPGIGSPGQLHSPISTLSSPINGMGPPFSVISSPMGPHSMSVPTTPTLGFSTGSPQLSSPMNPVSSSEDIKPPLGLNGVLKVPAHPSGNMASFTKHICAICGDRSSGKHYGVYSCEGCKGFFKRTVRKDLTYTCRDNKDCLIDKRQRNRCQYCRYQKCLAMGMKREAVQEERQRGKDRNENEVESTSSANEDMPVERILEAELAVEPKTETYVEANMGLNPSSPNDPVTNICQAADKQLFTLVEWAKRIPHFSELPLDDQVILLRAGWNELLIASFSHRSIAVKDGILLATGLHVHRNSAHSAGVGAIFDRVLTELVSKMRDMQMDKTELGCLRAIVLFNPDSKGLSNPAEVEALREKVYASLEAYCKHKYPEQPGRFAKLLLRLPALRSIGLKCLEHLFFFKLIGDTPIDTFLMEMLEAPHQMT
Summary of the method: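 Fluorescence ratio readout (460 vs 530 nm) from GeneBLAzer RXR-alpha HEK 293T cells after 16 hr compound treatment; cells seeded 5 hr beforehand in low-serum, charcoal-stripped medium.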

[17] = molecular target: Vitamin D3 receptor (Homo sapiens) (UniProt P11473); test: qHTS assay to identify small molecule agonists of the vitamin D receptor (VDR) signaling pathway (AID 743222; calls by dose curve)
Summary of the method: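 VDR-bla cells were seeded, left 4 h, treated with compounds in DMSO for 16 h, incubated 2 h at RT with B/G FRET substrate, and read for fluorescence.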

[18] = molecular target: Bile acid receptor (Homo sapiens) (UniProt Q96RI1); test: qHTS assay to identify small molecule antagonists of the farnesoid-X-receptor (FXR) signaling pathway (AID 743217; active = well fitted inhibition curve with a large enough effect in the signal ratio in the repeat runs, not every such curve was filed as active; the % refers to the signal ratio)
Summary of the method: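 In this cell-based antagonist screen, inhibition of CDCA-driven (50 uM final) UAS-beta-lactamase expression in HEK 293T cells was measured by FRET fluorescence following 16 h compound exposure at 37 °C.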

Measured: Potency

CCCCCCCCNC(C)C(O)c1ccc(SC(C)C)cc1 (stereo not given)
active: [1] 9.44 µM | [2] 8.41 µM | [3] 18.8 µM | [4] 13.3 µM | [5] 13.4 µM | [6] 19 µM | [7] 18.8 µM | [8] 23.7 µM | [9] 16.9 µM

CCCCCCCC[P+](CCCCCCCC)(CCCCCCCC)CCCCCCCC
active: [1] 5.46 µM | [2] 7.71 µM | [3] 8.65 µM | [4] 3.45 µM | [10] 13.7 µM | [5] 5.46 µM | [6] 13.7 µM | [7] 6.82 µM | [8] 1.71 µM | [9] 12.2 µM

COc1cc(/C=C/C(=O)O[C@H]2CC[C@]34C[C@]35CC[C@]3(C)[C@@H]([C@H](C)CCC=C(C)C)CC[C@@]3(C)[C@@H]5CC[C@H]4C2(C)C)ccc1O
not listed: [2] | [17] | [18]
inactive: all other assays above

CCCCCCCC[N+](CCCCCCCC)(CCCCCCCC)CCCCCCCC
active: [1] 6.15 µM | [2] 6.9 µM | [14] 21.8 µM | [10] 7.75 µM | [5] 24.5 µM | [6] 43.6 µM | [7] 8.62 µM | [8] 6.1 µM | [9] 15.5 µM

CCCCN1CCCC[C@H]1C(=O)Nc1c(C)cccc1C
not listed: [1] | [2] | [13] | [14] | [15] | [18]
inactive: all other assays above

Clc1ccc2cc3ccccc3cc2c1
active: [16] 54.9 µM
not listed: [1] | [3] | [10] | [11] | [15] | [17]
inactive: all other assays above

CCCCc1oc2ccc(NS(C)(=O)=O)cc2c1C(=O)c1ccc(OCCCN(CCCC)CCCC)cc1
active: [1] 16.8 µM | [2] 23.7 µM | [3] 26.6 µM | [10] 23.9 µM | [5] 26.8 µM | [6] 21.3 µM | [7] 26.6 µM | [8] 23.7 µM | [9] 19 µM

O=S1(=O)CC(Cl)(Cl)C(Cl)(Cl)C1
inactive: [17]
active: [1] 3.09 µM | [2] 3.89 µM | [3] 5.49 µM | [14] 9.77 µM | [4] 2.19 µM | [10] 4.36 µM | [5] 5.49 µM | [6] 4.9 µM | [7] 6.11 µM | [8] 2.17 µM | [9] 4.9 µM

CCN(C(=O)c1cc(C)cc(OC[C@H](C)Nc2ccncc2)c1)C(C)C
inactive: [1] | [2] | [3] | [13] | [5] | [6] | [7] | [8] | [9]

CCCCC(CC)CN=C(N)NC(N)=NCCCCCCN=C(N)NC(N)=NCC(CC)CCCC (stereo not given)
active: [1] 6.68 µM | [2] 8.41 µM | [3] 13.3 µM | [14] 21.1 µM | [4] 23.7 µM | [10] 7.56 µM | [5] 19 µM | [6] 16.9 µM | [7] 26.6 µM | [8] 26.6 µM | [9] 10.7 µM

O=C(NO)C1(NS(=O)(=O)c2ccc(Oc3ccc(F)cc3)cc2)CCOCC1
not listed: [13] | [16] | [17] | [18]
inactive: all other assays above

CC(C)CCCCCCCCCCCCCCC(=O)O
inactive: [2] | [12] | [3] | [14] | [4] | [5] | [6]
active: [7] 68.6 µM | [8] 54.5 µM | [9] 24.5 µM | [16] 11 µM

COCCCC/C(=N\OCCN)c1ccc(C(F)(F)F)cc1
active: [1] 23.7 µM
not listed: [3] | [14] | [15] | [16]
inactive: all other assays above

CCCCCCCCCCCCCCCS(=O)(=O)Oc1ccccc1
not listed: [2] | [4] | [10] | [11] | [12] | [14] | [18]
inactive: all other assays above

Oc1cc2ccccc2c2ccccc12
active: [1] 6.92 µM | [2] 5.49 µM | [3] 11 µM | [14] 9.77 µM | [4] 2.45 µM | [10] 4.36 µM | [5] 4.9 µM | [6] 11 µM | [7] 17.2 µM | [8] 12.2 µM | [9] 11 µM

CC(C)c1ccc2c(c1)CC[C@H]1[C@](C)(CN)CCC[C@]21C
active: [1] 11 µM | [2] 21.9 µM | [3] 12.3 µM | [14] 54.9 µM | [4] 17.4 µM | [10] 43.6 µM | [5] 19.5 µM | [6] 9.77 µM | [7] 30.6 µM | [8] 30.6 µM | [9] 54.9 µM

Reference: PubChem BioAssay (Tox21)
